Compound activity from PubChem BioAssay.
tim10-1 inh: inhibits growth of tim10-1 mutant yeast; S. cerevisiae tim10-1 ts strain growth, BacTiter-Glo, 24 h; inhibition, % at 20 µM; 2.2% of 330,000 active; AID 463190;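 active means inhibition of at least 40%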;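 further: mutant grown at 25 °C; 0% = DMSO wells with yeast and 100% = wells holding no yeast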
TIM10 inh: TIM10 yeast growth inhibition. S. cerevisiae TIM10 strain growth, BacTiter-Glo luminescence, 24 h. AID 463195. 1.4% of 330,000 active. inhibition, % at 10 µM;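 active means inhibition of 40% or more at the single tested concentration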;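 further: wild-type TIM10 isogenic control strain grown at permissive 25 °C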
tim23-1 inh: tim23-1 yeast growth inhibition. inhibition, % at 20 µM. AID 463212. S. cerevisiae tim23-1 growth, BacTiter-Glo luminescence, 24 h. 1.3% of 330,000 active;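 active means growth inhibition of the mutant yeast at or above 50%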;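 further: temperature-sensitive mutant grown at 25 °C; plate controls were DMSO-treated mutant yeast for no effect and medium wells lacking yeast for full effect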
SKKanGAS inh: inhibitors of SKKanGAS S. pyogenes growth in kanamycin (SK-promoter or general growth effect); BacTiter-Glo, 6 h; inhibition, % at 7.5 µM; 1.3% of 300,000 active;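 active means mean replicate score, as percent of positive control median, at least 50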;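 further: strain carries kanamycin resistance gene driven by streptokinase promoter and grows in 40 µg/ml kanamycin; loss of luminescence reflects streptokinase promoter inhibition or plain growth inhibition; 0% = median of DMSO wells and 100% = positive control at its reference dose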
PfHsp90 set2: growth inhibition of yeast expressing Plasmodium Hsp90 | S. cerevisiae expressing PfHsp90, BacTiter-Glo ATP, 48 h; yeast lacking PDR1 and PDR3 efflux regulators | inhibition, % at 9.4 µM | 0.32% of 310,000 active;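 active means every replicate shows inhibition above about 80%, whatever the replicate mean, limit read from the data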;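 further: 0% = DMSO neutral controls and 100% = 20 µM radicicol positive controls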
NALP3 yeast inh: blocks the NALP3 inflammasome reconstituted in yeast; Yeast reconstituted NLRP3/ASC/caspase-1, beta-gal luminescence, 24 h; inhibition, % at 10 µM; 0.39% of 330,000 active; AID 2825;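 active means inhibition of 50% or more; inactive means inhibition below 50%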;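 further: plate controls were induced DMSO wells for no effect and uninduced yeast grown without galactose for full effect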
tim10-1 conf: confirmation of tim10-1 mutant yeast growth inhibitors. shares compounds with tim10-1 inh. S. cerevisiae tim10-1 ts strain growth, BacTiter-Glo, 24 h. inhibition, % at 20 µM. 56% of 7,400 active. AID 463213;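 active means inhibition of yeast growth at or above a set limit in either of two repeat tests at 20 µM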;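 further: tim10-1 mutant grown at permissive 25 °C to find synthetic lethal compounds; 0% = DMSO yeast wells and 100% = medium wells without yeast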
TIM10 conf: confirmation of TIM10 yeast growth inhibitors. shares compounds with TIM10 inh. S. cerevisiae tim10 strain growth, BacTiter-Glo luminescence, 24 h. inhibition, % at 10 µM. 63% of 4,600 active. AID 463215;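 active means inhibition of yeast growth at or above a set limit in either of two replicates at 10 µM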;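 further: this counterscreen used the strain with wild-type TIM10; 0% = yeast with DMSO and 100% = medium wells lacking yeast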
Starred values were filed as active, the others as inactive; ? = inconclusive; . = no result shown. This is a sample that favours compounds with a hit; in the whole collection about 4.6% have one here.

SMILES | tim10-1 inh | TIM10 inh | tim23-1 inh | SKKanGAS inh | PfHsp90 set2 | NALP3 yeast inh | tim10-1 conf | TIM10 conf
Cc1cccc(NC(=O)c2nc[nH]c2C(=O)N[C@@H](C)C(=O)OC(C)(C)C)c1 | 29.3 | 7.9 | 41.0 | 5.2 | 19.7 | 35.4 | . | .
Nc1nonc1-n1nnc(C(=O)N/N=C/c2ccc(Cl)cc2Cl)c1CN1CCCCC1 | -38.1 | -30.2 | -36.1 | -2.7 | -8.9 | 5.8 | . | .
O=C(Nc1nc(-c2ccccc2)cs1)c1ccc(Br)o1 | 41.1* | 41.2* | 49.7 | 17.3 | -2.1 | -40.3 | 47.7* | 50.3*
N/C(=N\OC(=O)CCCOc1ccc(Cl)cc1Cl)c1ccncc1 | 53.8* | 42.7* | 5.7 | 17.2 | 15.4 | 11.2 | 30.4* | 3.6
c1csc(-c2nc3c4ccccc4c4ccccc4c3[nH]2)c1 | 40.9* | 58.5* | 31.9 | 40.5 | . | 17.2 | 21.1 | 29.4
Cc1[nH]nc2c1-c1nc3ccccc3nc1C(C)(C)C2 | 44.1* | 44.2* | 37.9 | 15.1 | . | -2.8 | 34.9* | 24.9
Cc1ccc(OCC(=O)N/N=C\c2ccncc2)c(C)c1 | 6.6 | 4.4 | -5.4 | -4.2 | 13.8 | 21.1 | . | .
COc1ccc(-c2csc3ncnc(N4CCN(c5ccccc5O)CC4)c23)cc1 | 26.3 | 2.5 | 40.2 | 33.8 | -26.8 | 16.8 | . | .
Cc1ccc(CNC(=O)/C(C#N)=C\c2ccc(N(C)C)cc2)cc1 | 45.4* | 45.1* | 19.8 | 34.8 | . | 9.0 | 29.2 | 17.1
Cc1ccc(N2C(=O)CC(Sc3ccccc3C(=O)O)C2=O)cc1C (configuration not stated) | 41.9* | 43.1* | 28.2 | -4.7 | -20.8 | 21.3 | 47.2* | 39.8*
COc1ccc(C2(C(=O)Nc3ccc(C)cc3)CCOCC2)cc1 | 8.6 | -2.9 | 0.5 | -9.3 | 6.5 | -0.5 | . | .
Cc1cccc(NC(=O)c2cc3n(n2)C(C(F)(F)F)CC(c2ccc4c(c2)OCO4)N3)c1 (configuration not stated) | 40.7* | 62.2* | 41.8 | 49.9* | -16.3 | 21.5 | 47.5* | 59.5*
Cc1sc2ncnc(Sc3nnnn3-c3ccc(Cl)cc3)c2c1C | 26.8 | 13.5 | 1.1 | ? | -30.7 | 16.5 | . | .
COCCCNC(=O)c1ccc2c3c(onc13)-c1ccccc1C2=O | 53.3* | 43.3* | 43.6 | 9.5 | -4.6 | 37.9 | 41.6* | 41.2*
CN1CCN(C(=O)CCN2C(=O)/C(=C/c3ccccc3Cl)SC2=S)CC1 | 44.1* | 43.5* | 40.4 | -3.5 | 9.9 | 12.7 | 23.8 | 28.1
O=C(NNC(=O)c1ccc(Br)s1)c1ccc(F)c(S(=O)(=O)N2CCOCC2)c1 | 8.2 | 11.4 | 3.9 | . | 22.0 | -1.2 | . | .
N/C(=N/OC(=O)c1cccc([N+](=O)[O-])c1)c1cccc([N+](=O)[O-])c1 | 19.8 | -26.2 | -13.7 | 0.5 | 1.1 | 0.4 | . | .
Cc1nc(N)sc1N=Nc1ccc(Br)cc1 | 44.0* | 59.5* | 48.2 | 12.5 | -13.6 | 27.9 | 28.6* | 57.5*
CC(c1ccco1)N(C(=O)C12CC3CC(CC(C3)C1)C2)c1ccccn1 (configuration not stated) | 43.1* | 46.3* | 43.6 | 3.6 | 21.4 | -0.5 | 36.0* | -23.6
CCOC(=O)c1c(C)n(C)c2ccc(O)c(CN3CCN(C)CC3)c12 | -15.6 | -12.0 | -17.6 | -2.0 | -29.0 | 7.5 | . | .
O=c1c(Cl)c(N/N=C/c2ccc(Cl)cc2)cnn1-c1ccccc1 | 46.7* | 46.1* | 14.5 | 23.4 | 12.4 | 27.6 | 26.0 | 9.2
Oc1ccc(CCC2CCCCN2Cc2nc(C3CC3)no2)cc1 (configuration not stated) | -6.3 | -2.4 | 29.3 | -7.1 | 1.4 | 10.5 | . | .
Cc1nc(Nc2ccccc2)sc1-c1ccccc1 | 53.9* | 62.7* | 49.1 | -15.5 | 3.1 | 17.8 | 53.5* | -31.5
Cc1c(Cl)cccc1NC(=S)NCc1ccc(Cl)cc1 | 24.5 | -10.4 | -10.5 | 34.0 | 22.1 | 15.2 | . | .
Cc1ccc(NC(=O)C2CCN(S(=O)(=O)c3ccc4c(c3)NC(=O)CO4)CC2)cc1 | -4.8 | -2.3 | -7.7 | 0.5 | -48.6 | 2.7 | . | .
SMILES | tim10-1 inh | TIM10 inh | tim23-1 inh | SKKanGAS inh | PfHsp90 set2 | NALP3 yeast inh | tim10-1 conf | TIM10 conf
CCCOc1ccc(C(=O)NNC(=O)c2cccc(S(=O)(=O)N3CCN(C(C)=O)CC3)c2)cc1OC | -0.6 | 1.6 | 10.8 | 21.4 | 14.4 | -10.8 | . | .
Cc1ccc(-c2nc3c(=O)n(C)c4ccccc4c3o2)cc1 | 52.3* | 57.6* | 45.2 | 13.7 | . | 13.3 | 31.4* | 64.0*
O=C(NCCc1ccccc1)c1c(O)c2ccccc2[nH]c1=O | -42.9 | 2.9 | 31.2 | 1.1 | -6.3 | 22.9 | . | .
C[C@H]1CCC[C@]2(C)C[C@H]3OC(=O)C(CN4CCCCCC4)[C@H]3C=C12 (some centres not stated) | 44.2* | 42.5* | 44.1 | -1.5 | -21.3 | 25.0 | 40.7* | 48.9*
Cc1ccccc1-n1sc2cc(F)ccc2c1=O | 40.3* | 48.9* | 41.3 | . | . | 23.6 | 38.1* | 70.0*
C/C(=N\N=C1\NC(=O)C(CC(=O)Nc2ccc(C)c(Cl)c2)S1)C(C)(C)C (configuration not stated) | 51.8* | 43.9* | 20.6 | 14.3 | -9.3 | -4.5 | 32.3* | 23.4
CCOC(=O)C1CCN(C(=O)c2sc3nc(-c4ccccc4)cn3c2C)CC1 | 66.0* | 57.4* | 41.3 | -1.9 | 22.4 | 0.3 | 60.5* | 51.8*
CN(C)Cc1nc2c(c(=O)[nH]1)C(C)(C)Cc1ccccc1-2 | 15.0 | -9.1 | 17.7 | 1.4 | 3.6 | 20.7 | . | .
Cc1ccc(NC(=O)c2ccc3ccccc3n2)nc1 | 52.1* | 70.2* | 43.3 | -6.0 | 9.6 | -1.8 | 36.0* | 74.4*
O=C(NC1CCCC1)C(c1ccc(Cl)cc1)N(Cc1ccc(F)cc1)C(=O)CCl (configuration not stated) | 48.9* | 46.6* | 46.4 | -9.0 | -14.0 | -2.7 | 40.2* | -1.1
Cc1cccc(N2C(=O)CC(Sc3ccccc3C(=O)O)C2=O)c1 (configuration not stated) | 49.3* | 41.3* | 34.3 | -0.6 | 1.3 | 17.6 | 46.0* | 15.4
CC(=O)N[C@@H](Cc1c[nH]c2ccccc12)C(=O)NC1CC1 | 20.5 | -8.2 | 5.2 | -8.5 | 14.0 | 13.1 | . | .
COc1cccc(NC(=O)CSc2nc3ccccc3c(=O)n2CCCC(=O)NCC2CCCO2)c1 (configuration not stated) | 5.1 | 11.4 | -11.2 | -1.2 | 0.6 | 15.6 | . | .
NC(=O)c1c(NC(=O)CSc2nc3c(c(C(F)(F)F)n2)CCc2ccccc2-3)sc2c1CCCC2 | -1.3 | -0.9 | 21.2 | 2.9 | -7.6 | -9.0 | . | .
Cc1cccc(CNC(=O)c2ccc3nc(Cc4ccccc4F)oc3c2)n1 | 21.6 | -12.2 | 16.1 | 5.1 | 2.4 | 22.3 | . | .
CC1CCCCN1S(=O)(=O)c1ccc2c(c1)CCN2C(=O)C1CCC1 (configuration not stated) | 41.8* | 44.1* | -19.4 | 0.0 | 22.4 | 31.7 | 40.2* | 20.1
CCN(CC)CCNC(=O)c1cc2cc3ccc(OC)cc3nc2o1 | 0.0 | 22.8 | -4.8 | 0.2 | 6.9 | 5.9 | . | .
